Inconclusive results are not listed. Unmarked numbers belong to inactive results. Activity calls are given as the source filed them. Calls follow the shape of the dose curve; as a rule, active = well fitted inhibition curve with a large enough effect in the repeat runs; inconclusive = weak or mixed curves; inactive = no such curve, though single readings can be large or run the other way.
molecular target: Estrogen receptor (Homo sapiens) (UniProt P03372); test: qHTS assay to identify small molecule antagonists of the estrogen receptor alpha (ER-alpha) signaling pathway using the BG1 cell line in the presence of 0.1 nM 17-beta-estradiol (AID 1259244); conditions: VM7Luc4E2 (BG1) ERE-luciferase, antagonist mode, 0.1 nM E2, 22 h; series mostly up to 92.4 µM; also: nearly all actives have a fitted effect of over 50% in size
Excerpt: National Center for Advancing Translational Sciences [NCATS]
NIH Chemical Genomics Center [NCGC]
U.S. Environmental Protection Agency [EPA]
National Institutes of Environmental Health Sciences [NIEHS]
National Toxicology Program [NTP]
U.S. Food and Drug Administration [FDA]
Estrogen receptor (ER), a member of the nuclear hormone receptor plays an important role in development, metabolic homeostasis and reproduction. Two subtypes of ER, ER-alpha and ER-beta, have similar expression patterns with some uniqueness in both types. Endocrine disrupting chemicals (EDCs) and their interactions with steroid hormone receptors like ER causes disruption of normal endocrine function. Therefore, it is important to understand the effect of environmental chemicals in ER signaling pathway. For identifying ER antagonists, VM7Luc4E2 cell line was used to screen against Tox21 compound libraries.
VM7Luc4E2 cell line (provided by Denison MS, University of California) endogenously express full-length ER-alpha and is stably transfected with a plasmid containing four estrogen responsive elements (ERE) upstream of a luciferase reporter gene. The current screening for identification of ER-alpha inhibitors against Tox21 compound libraries used lower concentration (0.1 nM) of 17beta-Estradiol as a stimulator.
Tox21 Assay Protocol Summary:
VM7Luc4E2 cells were cultured in phenol red free assay medium containing 10% charcoal stripped FBS for 5 days prior to the assay. The cells were dispensed at 4,000 cells/well in 4 uL of assay medium into white wall/solid-bottom 1536-well plates (Corning Life Sciences, Corning, NY) using a Multidrop Combi (ThermoFisher Scientific, Waltham, MA) dispenser. After the assay plates were incubated at 37C and 5% CO2 for 24 hr, 23 nL of compounds dissolved in DMSO, positive controls or DMSO only was transferred to the assay plates by a Pintool station (Kalypsys, San Diego, CA). The transfer of compounds was followed by the addition of 1 uL of 0.1 nM (final concentration) agonist (17beta-Estradiol)/assay medium using a Flying Reagent Dispenser (FRD, Aurora Discovery, San Diego, CA). The plates were incubated at 37C and 5% CO2 for 22 hr. For luciferase reporter gene assay, 4 uL of ONE-Glo reagent (Promega Corporation, Madison, WI) was added to each well using the FRD and after 30 min incubation at room temperature luminescence intensity was measured using ViewLux plate reader (PerkinElmer, Shelton, CT).
% is scaled to controls: 0 for no effect and ±100 for the full control effect.

Sequence of Estrogen receptor (Homo sapiens) (P03372 whole entry, looked up): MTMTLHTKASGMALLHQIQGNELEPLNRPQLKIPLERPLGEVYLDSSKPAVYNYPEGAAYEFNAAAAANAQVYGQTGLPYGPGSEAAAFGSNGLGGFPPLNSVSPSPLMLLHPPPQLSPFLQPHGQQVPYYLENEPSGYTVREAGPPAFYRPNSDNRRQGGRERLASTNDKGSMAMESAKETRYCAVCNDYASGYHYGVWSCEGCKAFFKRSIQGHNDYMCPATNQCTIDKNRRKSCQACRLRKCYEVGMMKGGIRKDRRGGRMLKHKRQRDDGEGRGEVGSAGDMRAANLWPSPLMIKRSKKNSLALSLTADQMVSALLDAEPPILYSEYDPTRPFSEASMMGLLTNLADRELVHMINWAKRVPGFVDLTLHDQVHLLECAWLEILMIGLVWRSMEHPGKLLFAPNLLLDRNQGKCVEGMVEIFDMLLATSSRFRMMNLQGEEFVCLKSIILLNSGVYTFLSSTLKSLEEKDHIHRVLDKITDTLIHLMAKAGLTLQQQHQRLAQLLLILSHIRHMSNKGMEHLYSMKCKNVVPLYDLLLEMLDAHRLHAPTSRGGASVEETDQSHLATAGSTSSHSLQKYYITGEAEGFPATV

Structure (SMILES)	outcome	activity change, negative = inhibition
O=S(=O)(O)c1cccc(S(=O)(=O)O)c1	inactive	–
CC1OC1C1CCC2(C)OC2C1 (stereo not given)	inactive	–
Cc1cc(C)c(N=Nc2c(O)c(S(=O)(=O)O)cc3cc(S(=O)(=O)O)ccc23)cc1C	–	-1.05% [at 8.39 µM]
CCCCOCCOC(=O)COc1cc(Cl)c(Cl)cc1Cl	inactive	–
CC1(C)OC[C@@H](COC(=O)CCc2ccc(OC[C@@H](O)CNCCNC(=O)N3CCOCC3)cc2)O1	inactive	–
CC1CCC(CO)CC1 (stereo not given)	inactive	–
CC(C)(C)C(=O)Oc1ccc(S(=O)(=O)Nc2ccccc2C(=O)NCC(=O)O)cc1	inactive	–
Nc1c2c(nc3c1CCC3)CCCC2	inactive	–
CCCCS(=O)(=O)N[C@@H](Cc1ccc(OCCCCC2CCNCC2)cc1)C(=O)O	inactive	–
C1CCC2(CCCCO2)OC1	inactive	–
Nc1ccn([C@@H]2O[C@H](CO)[C@@H](O)C2(F)F)c(=O)n1	inactive	–
CC1=NS(=O)(=O)c2cc(Cl)ccc2N1	inactive	–
CCCCCCCC1CCCC1=O (stereo not given)	inactive	–
CN1CCC(=C2c3ccccc3CCc3cccnc32)CC1	inactive	–
Cc1cccc(C)c1NC(=O)CC12CCCN1CCC2	inactive	–
CC(=O)C1CCCCC1=O (stereo not given)	inactive	–
CN(C)C(=O)Oc1ccc[n+](C)c1	inactive	–
CN1CC(=O)N/C1=N/C(=O)Nc1cccc(Cl)c1	inactive	–
C=C[Si](OC(C)=O)(OC(C)=O)OC(C)=O	inactive	–
OCCCCCO	inactive	–

Structure (SMILES)	outcome	activity change, negative = inhibition
COc1ccnc(CS(=O)c2nc3cc(OC(F)F)ccc3[nH]2)c1OC (stereo not given)	inactive	–
CCCCCCC1CCC(=O)O1 (stereo not given)	inactive	–
N[C@@H](CCC(=O)O)C(=O)O	inactive	–
C=CCCCCCCCCC(=O)OCC	inactive	–
C=COC(=O)C(C)(CC)CCC(C)C (stereo not given)	inactive	–
O=C(CO)[C@@H](O)[C@H](O)[C@H](O)CO	inactive	–
O=C(c1ccccc1O)c1ccccc1O	inactive	–
CCOC(=O)C1=NOC(c2ccccc2)(c2ccccc2)C1	inactive	–
Clc1cc(Cl)cc(Cl)c1	inactive	–
[O-][n+]1cccc(CO)c1	inactive	–
CC(C)c1ccc2ncccc2c1	inactive	–
CC(COc1ccccc1)NN (stereo not given)	inactive	–
CCCCCCCCCCOc1cc2c(=O)c(C(=O)OCC)c[nH]c2cc1OCC	–	-1.66% [at 8.39 µM]
Cc1ccc(-c2ccccc2C#N)cc1	inactive	–
Cc1ncc(COP(=O)(O)O)c(C=O)c1O	inactive	–
Cc1ccc(C(=O)c2ccccc2)cc1	inactive	–
C=CCOCC(O)CO (stereo not given)	inactive	–
CC(C)=CCC/C(C)=C/C#N	inactive	–
O=S(=O)(O)c1cc(O)c(O)c(S(=O)(=O)O)c1	inactive	–
CCOC(=O)COc1cc(-n2ncc(C(F)(F)F)c(C)c2=O)c(F)cc1Cl	inactive	–

From PubChem BioAssay (Tox21)
